# Measured values as given in PubChem BioAssay.
# Values joined by “and” are separate entries in the source; they are usually repeats but may differ in a detail not shown here. Identical values can stand only once. Active and inactive are the calls of the source. Rule as the data show it, unless noted: active = inhibition above about 80%; inactive = the rest.
# Assays:
# [1] = RCMB18 cell growth, single agent and combined, cisplatin and BGB IC40 combos (AID 1671462); conditions: RCMB18 medulloblastoma cells, stronger effect = higher value;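 also: cells exposed to compound for four days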
# [2] = CRL1545 cell growth, single agent and combined, cisplatin and BGB IC20 combos (AID 1671464); conditions: CRL1545 osteosarcoma cells, stronger effect = higher value;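 also: cells exposed to compound for 96 hours before readout; 0% = vehicle DMSO and 100% = high DMSO killing control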
# [3] = signal quenchers or enhancers, Cy5 substrate/SSB – biochemical, NIH Clinical Collection, E. coli SSB, artefact control for HCV NS3 helicase inhibitor project (AID 743268; call rule not given here); conditions: Cy5-oligo bound E. coli SSB, fluorescence interference
# [4] = system: Hepatitis C virus NS3 helicase; experiment: blockers of NS3h binding to DNA – biochemical, fluorescence polarization, NIH Clinical Collection, primary screen (AID 743270; call rule not given here); conditions: NS3 helicase binding to Cy5-dT15 DNA, stronger effect = higher value, concentration not given here
# [5] = target: Single-stranded DNA-binding protein (Escherichia coli (strain K12)) (UniProt P0AGE0); experiment: SSB-ssDNA binding inhibitors – biochemical, fluorescence polarization, NIH Clinical Collection, counter-screen for HCV NS3 helicase inhibitor project (AID 743271; in the data active = inhibition above about 28%); conditions: E. coli SSB-DNA binding, stronger effect = higher value, concentration not given here
# [6] = compounds distorting NS3 helicase fluorescence signal – biochemical, NIH Clinical Collection, artefact control for HCV NS3 helicase inhibitor project (AID 743272; call rule not given here;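 also: HCV NS3 helicase with a Cy5 labelled single stranded DNA probe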); conditions: fluorescence interference counterscreen, HCV NS3 helicase assay; stronger effect = lower value
# [7] = growth inhibition, single agent or in combination, cell-based, chromothripsis tumors, cisplatin or BGB combos (AID 1671449); conditions: LFS_MB_P medulloblastoma cells;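 also: cells exposed for 96 hours; 0% = vehicle DMSO and 100% = killing by high DMSO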
# [8] = growth inhibition, single agent and combos, cell-based, chromothripsis tumors, cisplatin or BGB combos (AID 1671450); conditions: HDN33 neuroblastoma cells, stronger effect = higher value;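 also: cells exposed to compound for four days; 0% = vehicle DMSO and 100% = cell killing by high DMSO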
# [9] = growth inhibition, single agents and combos, ICB984, cell-based, cisplatin or BGB combos, synergistic combos for chromothripsis tumors (AID 1671451; call rule not given here;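 also: cells exposed for 96 hours before readout; 0% = vehicle DMSO and 100% = killing by high DMSO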); conditions: ICB984 medulloblastoma cells, drug combinations, stronger effect = higher value
# [10] = growth inhibition, single agents and combos, LFS_MB_1R, cell-based, cisplatin or BGB combos, synergistic combos for chromothripsis tumors (AID 1671452); conditions: LFS_MB_1R medulloblastoma cells, stronger effect = higher value;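 also: cells exposed for 96 hours before readout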
# [11] = growth inhibition, single agents and combos, HTB85, cell-based, BGB or cisplatin IC20 combos, synergistic combos for chromothripsis tumors (AID 1671453); conditions: HTB85 osteosarcoma cells, drug combinations, stronger effect = higher value;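 also: cells exposed for 96 hours before readout; 0% = vehicle DMSO and 100% = high DMSO killing control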
# [12] = growth inhibition, single agents and combos, CRL2098, cell-based, BGB or cisplatin IC20 combos, synergistic combos for chromothripsis tumors (AID 1671454); conditions: CRL2098 osteosarcoma cells, drug combinations, stronger effect = higher value;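 also: cells exposed for 96 h before readout; 0% = vehicle DMSO and 100% = killing by high DMSO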
# [13] = growth inhibition, single agents and combos, HD-MB03, cell-based, BGB or cisplatin IC20 combos, synergistic combos for chromothripsis tumors (AID 1671455; in the data active = inhibition above about 83%;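 also: 0% = vehicle DMSO and 100% = high DMSO as cytotoxic control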); conditions: HD-MB03 medulloblastoma cells, stronger effect = higher value
# [14] = growth inhibition, single agents and combos, UWB1.289, cell-based, BGB or cisplatin combos, synergistic combos for chromothripsis tumors (AID 1671456); conditions: UWB1.289 ovarian carcinoma cells, stronger effect = higher value;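 also: cells exposed to compound for four days; 0% = vehicle DMSO and 100% = killing by high DMSO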
# [15] = growth inhibition, single agents and combos, LFS_MB_2R, cell-based, cisplatin combos, synergistic combos for chromothripsis tumors (AID 1671457); conditions: LFS_MB_2R medulloblastoma cells, stronger effect = higher value;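 also: cells exposed to compound for four days before readout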
# [16] = growth inhibition, MDA-MB-436, cell-based, BGB or cisplatin combos, synergistic combos for chromothripsis tumors (AID 1671458; call rule not given here;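 also: cells exposed for 96 hours; 0% = vehicle DMSO and 100% = killing by high DMSO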); conditions: MDA-MB-436 breast carcinoma growth inhibition, drug combinations, stronger effect = higher value
# [17] = UWB1.289_BRCA1 ovarian cancer growth, cell-based, BGB or cisplatin combinations (AID 1671459); conditions: UWB1.289 BRCA1 ovarian carcinoma, drug combinations, stronger effect = higher value
# [18] = drug combination toxicity in non-malignant astrocytes – cell-based, BGB or cisplatin IC20 combos, cytotoxicity control for chromothriptic childhood tumor combination screen (AID 1671460); conditions: Human astrocytes, viability inhibition, drug combinations, at 0.5 µM, stronger effect = higher value;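 also: cells exposed to compounds for 96 hours before viability readout; 0% = vehicle and 100% = killing control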
# [19] = BT084 cell growth, single and combined drugs, ICGC_MB145, cisplatin and BGB IC40 combos (AID 1671461); conditions: BT084 medulloblastoma cells, drug combinations, stronger effect = higher value;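 also: cells exposed to drugs for 96 hours; 0% = vehicle DMSO and 100% = high DMSO full killing control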
# [20] = measured here: BGB IC40 combination, at 0.05 µM
# [21] = measured here: combination with cisplatin, at 0.5 µM
# [22] = measured here: with BGB IC20 combination, at 0.5 µM
# [23] = measured here: with cisplatin IC20 combination, at 0.5 µM
# [24] = measured here: combination with BGB IC40, at 0.05 µM
# [25] = measured here: combination with cisplatin, at 5 µM
smiles,measurement,setting,value
CCCCNNC(=O)c1ccc(Br)cc1,inhibition,[1]; [20],-7.86% and -8.38%
same,inhibition,[1]; [21],-0.38% and 8.6%
same,inhibition,"[1]; single agent, at 5 µM",-15.8% and 24%
same,inhibition,[2]; at 0.5 µM,-8.18% (inactive) and -0.65% (inactive)
same,inhibition,[2]; [22],-10.3% and -18.8%
same,inhibition,[2]; [23],-7.12% and 6.96%
same,inhibition,"[2]; single agent, at 0.05 µM",-17.3% and -29.7%
same,inhibition,"[2]; single agent, at 5 µM",-21.8% and -15.7%
CO[C@H]1/C=C/O[C@@]2(C)Oc3c(C)c(O)c4c(O)c(c5c(c4c3C2=O)=NC2(CCN(CC(C)C)CC2)N=5)NC(=O)/C(C)=C\C=C\[C@H](C)[C@H](O)[C@@H](C)[C@@H](O)[C@@H](C)[C@H](OC(C)=O)[C@@H]1C,fluorescence ratio,[3],1.02 (inactive)
same,inhibition,[4],1.36% (inactive)
same,inhibition,[5],6.39% (inactive)
same,fluorescence ratio,[6],0.96 (inactive)
same,inhibition,"[7]; at 0.5 µM, stronger effect = higher value",6.6% (inactive)
same,inhibition,"[7]; measured here: combination with BGB IC20, at 0.005 µM",-30.2%
same,inhibition,"[7]; measured here: combination with BGB IC40, at 0.005 µM",-46.5%
same,inhibition,[7]; [24],-18.6%
same,inhibition,"[7]; measured here: combination with cisplatin, at 0.5 µM, stronger effect = higher value",63%
same,inhibition,"[7]; measured here: combination with cisplatin, at 5 µM, stronger effect = higher value",-0.387%
same,inhibition,"[8]; BGB combo, at 5 µM",-22.5%
same,inhibition,[8]; at 0.5 µM,1.4% (inactive)
same,inhibition,"[8]; cisplatin combo, at 5 µM",-9.76%
same,inhibition,[8]; [22],-13.2%
same,inhibition,[8]; [23],8.47%
same,inhibition,"[8]; single agent, at 5 µM",11%
same,inhibition,"[9]; BGB IC20 combo, at 0.005 µM",3.39%
same,inhibition,"[9]; BGB IC40 combo, at 0.005 µM",6.3%
same,inhibition,"[9]; BGB IC40 combo, at 0.05 µM",12%
same,inhibition,[9]; at 0.5 µM,-8.24% (inactive)
same,inhibition,"[9]; cisplatin combo, at 0.05 µM",7.56%
same,inhibition,"[9]; cisplatin combo, at 0.5 µM",-8.29%
same,inhibition,"[9]; cisplatin combo, at 5 µM",0.667%
same,inhibition,"[9]; measured here: 5 uM single agent, at 5 µM",-5.87%
same,inhibition,[10]; at 0.5 µM,-1.23% (inactive)
same,inhibition,[10]; [24],-1.35%
same,inhibition,[10]; [21],1.03%
same,inhibition,[10]; [25],-6.05%
same,inhibition,[11]; at 0.5 µM,5.7% (inactive)
same,inhibition,"[11]; measured here: with BGB IC20, at 0.5 µM",19%
same,inhibition,"[11]; measured here: with BGB IC20, at 5 µM",26.5%
same,inhibition,"[11]; measured here: with cisplatin IC20, at 0.5 µM",-4.7%
same,inhibition,"[11]; measured here: with cisplatin IC20, at 5 µM",9.84%
same,inhibition,"[11]; single agent, at 5 µM",14.9%
same,inhibition,[12]; at 0.5 µM,1.32% (inactive)
same,inhibition,"[12]; measured here: combination with BGB at IC20, at 0.5 µM",-21.2%
same,inhibition,"[12]; measured here: combination with cisplatin at IC20, at 0.5 µM",29.4%
same,inhibition,[13]; at 0.5 µM,5.15% (inactive)
same,inhibition,"[13]; measured here: combo with BGB at IC20, at 0.5 µM",7.14%
same,inhibition,"[13]; measured here: combo with cisplatin at IC20, at 0.5 µM",3.29%
same,inhibition,[14]; at 0.5 µM,1.18% (inactive)
same,inhibition,"[14]; measured here: inhibition with BGB combination, at 0.05 µM",4.24%
same,inhibition,"[14]; measured here: inhibition with cisplatin combination, at 0.05 µM",-0.452%
same,inhibition,[15]; at 0.5 µM,1.7% (inactive)
same,inhibition,[15]; [21],13.1%
same,inhibition,[15]; [25],18.7%
same,inhibition,[16]; at 0.5 µM,0.36% (inactive)
same,inhibition,"[16]; measured here: BGB combination, at 0.5 µM",1.73%
same,inhibition,"[16]; measured here: BGB combination, at 5 µM",-12.5%
same,inhibition,"[16]; measured here: cisplatin combination, at 0.5 µM",-2.44%
same,inhibition,"[16]; measured here: cisplatin combination, at 5 µM",-1.97%
same,inhibition,"[17]; BGB combination, concentration series, at 5 µM",-1.95%
same,inhibition,[17]; at 0.5 µM,1.5% (inactive)
same,inhibition,"[17]; cisplatin combination, concentration series, at 5 µM",4.45%
same,inhibition,[18],-10.5% (inactive)
same,inhibition,[18]; measured here: combo with BGB IC20,-5.38%
same,inhibition,[18]; measured here: combo with cisplatin IC20,-10.5%
same,inhibition,[19]; at 0.5 µM,0.406% (inactive)
same,inhibition,"[19]; cisplatin combination, at 0.5 µM",-4.06%
same,inhibition,"[19]; cisplatin combination, at 5 µM",-22.6%
same,inhibition,"[19]; measured here: BGB IC40 combination 0.05 uM, at 0.05 µM",-14.2%
same,inhibition,"[19]; single agent, at 5 µM",14.2%
same,inhibition,[1]; at 0.5 µM,-2.39% (inactive)
same,inhibition,"[1]; cisplatin combo, at 5 µM",17.1%
same,inhibition,[1]; [20],-17.4%
same,inhibition,[1]; [21],-9.55%
same,inhibition,"[1]; single agent, at 5 µM",16.6%
same,inhibition,[2]; at 0.5 µM,7.88% (inactive)
same,inhibition,[2]; [22],-2.39%
same,inhibition,[2]; [23],11.6%
same,inhibition,"[2]; single agent, at 0.05 µM",4.52%
same,inhibition,"[2]; single agent, at 5 µM",-19.7%
